In the library only some 14% were active in any assay of this set; here they are far more common.
Sm TGR inh: inhibitors of Schistosoma mansoni thioredoxin glutathione reductase; Q962Y6; hit rate 3% among 360,000; purified TGR, DTNB reduction, TNB absorbance 405 nm; Potency, µM (series often up to 114 µM), inactives show at the top dose activity change, negative = inhibition, most hits filed as inhibitors; further: potency means the concentration at half of the fitted maximal effect; nearly all actives have a fitted effect of over 60% in size
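First, TGR (20 nM dispensed) and NADPH were mixed with compound. Second, a 15 min room-temperature incubation followed. Third, further NADPH and then DTNB were added to start the reaction. Finally, TNB absorbance was monitored kinetically.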
Pf growth 96h: P. falciparum growth inhibition at 96 hour, primary screen for plastid delayed-death inhibitors; P. falciparum luciferase reporter growth, 96 h; Potency, µM (titrated, usually from 28.7 µM), for the others: at the top dose activity change, negative = inhibition, most hits filed as inhibitors; hit rate 6.9% among 320,000; AID 504834; further: potency means the concentration at half of the fitted maximal effect
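P. falciparum expressing integrated firefly luciferase, in erythrocytes at 2% hematocrit, 0.05% parasitemia, incubated with compounds 96 h at 37 C, 5% CO2. Growth inhibition read as loss of luminescence; two-generation exposure targets delayed-death apicoplast inhibitors.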
FBPA Giardia inh: blocks Giardia fructose-bisphosphate aldolase activity | AID 2451 | purified Giardia FBPA | A8B2U2 | hit rate 0.71% among 290,000 | Potency, µM (series often up to 59.6 µM), inactives show top-dose activity, negative = inhibition, usual class: inhibitors; further: potency means the concentration at half of the fitted maximal effect; nearly all actives have a fitted effect of over 55% in size
Target sequence (A8B2U2 whole entry, looked up): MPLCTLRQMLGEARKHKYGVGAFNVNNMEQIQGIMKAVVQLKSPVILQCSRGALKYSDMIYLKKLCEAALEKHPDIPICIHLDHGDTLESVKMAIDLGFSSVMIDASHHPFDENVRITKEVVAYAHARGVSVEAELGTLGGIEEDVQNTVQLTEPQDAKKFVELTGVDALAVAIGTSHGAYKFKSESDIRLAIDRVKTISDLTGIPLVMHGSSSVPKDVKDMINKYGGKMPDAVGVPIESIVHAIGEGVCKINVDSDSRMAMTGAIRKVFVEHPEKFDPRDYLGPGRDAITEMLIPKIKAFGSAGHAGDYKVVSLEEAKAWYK
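Giardia FBPA (40 nM reagent) was preincubated 10 min at RT with compound (up to 57.5 uM final), then substrate plus GAPDH/TPI/NAD/arsenate coupling system with diaphorase/resazurin was added; resorufin fluorescence (525/598 nm) was read after 20 min.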
HCMV inh: blocks human cytomegalovirus replication; HFF cells, HCMV-luciferase reporter, 72 h; active compounds read low; activity change, negative = inhibition, % at 57.5 µM; hit rate 4.5% among 410,000; AID 1259415; in the data active means activity change below about -60%; inconclusive means no clear call, values can overlap the other calls; inactive means above about -39%
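Luciferase read-out from HCMV-luciferase-infected HFFs (MOI 1 PFU/cell) 72 h post infection at 37C; compounds added after 16 h cell attachment; activity normalized between buffer-only basal and Salinomycin (10uM) inhibitor controls.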
Pf growth 48h: inhibits P. falciparum growth in the first generation, 48 h | AID 504832 | Potency, µM (titrated, usually from 28.7 µM), for the others: top-dose activity change, negative = inhibition, usual class: inhibitors | P. falciparum luciferase growth in erythrocytes, 48 h | hit rate 5.9% among 310,000; further: potency means the concentration at half of the fitted maximal effect
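A one-generation exposure of luciferase-tagged malaria parasites in RPMI 1640/Albumax erythrocyte culture, 37 C and 5% CO2. Inhibition is inferred from decreased luminescence after adding detection reagent.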
* marks the source's active call; other numbers are inactive results; ? = inconclusive; nt = not tested or not shown; + = active, no number; ! = not active in a repeat; [ ] = another dose, or the depositor's remark. Unless noted, the call rests on the fitted dose curve; in most records, active means well fitted curve in the direction sought with a large enough effect; inconclusive means small, poorly fitted or top-dose-only effect, or another doubt; inactive means no such curve, though single readings can be large; an effect the other way counts as inactive or inconclusive. On the % scale 0 is the no-effect control and ±100 the full control effect.

SMILES	Sm TGR inh	Pf growth 96h	FBPA Giardia inh	HCMV inh	Pf growth 48h
O=C1CN(C(=O)c2ccccc2F)C(c2ccccc2)c2cc(Cl)ccc2N1 (centres undefined)	3%	0%	4%	17	-33%
CCn1c(SCC(=O)Nc2ccccc2OC)nc2ccccc2c1=O	0%	nt	6%	?	-25%
Cc1ccc(CN2C(=O)/C(=C\c3ccc(C(=O)NCc4cccnc4)cc3)Oc3ccccc32)cc1	-2%	1.7µM*	1%	-29	?
COc1ccc(NC(=O)c2ccco2)cc1S(=O)(=O)N1CCOCC1	0%	2%	3%	4	10%
Oc1ccc(N=Nc2n[nH]c(-c3ccc(Cl)cc3)n2)cc1	9%	?	4%	-95*	11%
Cn1c(N)c(C(=O)CSc2nnc(NC3CCCCC3)s2)c(=O)n(C)c1=O	4%	1.3µM*	nt	-18	?
COc1ccc(-c2cc(C(=O)Nc3c(F)cc(F)cc3Br)no2)cc1	4%	8.3µM*	-3%	0	30%
O=C(N1CCCCC1)N1CCN(C(c2ccccc2)c2ccccc2)CC1	-4%	8.3µM*	7%	-12	nt
COc1ccccc1C(=O)Nc1nnc(SCc2cc(=O)n3ccc(C)cc3n2)s1	0%	nt	nt	-11	nt
CC(C)C(=O)NC(Oc1ccccc1Cl)C(Cl)(Cl)Cl (centres undefined)	25µM*	13%	0%	-37	-2%
Nc1c(N(Cc2ccccc2)C(=O)COc2cccc(Cl)c2)c(=O)[nH]c(=O)n1Cc1ccccc1	3%	?	nt	-78*	?
CCN(CC(=O)NC(C)(C)C)Cc1nc2c(Br)cc(Br)cc2c(=O)[nH]1	3%	9.3µM*	3%	0	12µM*
O=C(Cn1ncc2c3ccccc3n(Cc3ccccc3)c2c1=O)NCCCN1CCCCC1	9%	nt	nt	-30	nt
CCS(=O)(=O)NCCCCc1ccccc1	0%	125%	0%	12	4%
FC(F)(F)c1ccc(-c2noc(CN3CCCN(C4CCCCC4)CC3)n2)cc1	?	9.3µM*	-16%	22	?
c1cc2c(cc1C1=NNC(=NC3CC3)SC1)OCCO2	4%	-44%	5%	-90*	-57%
O=C1CC[C@@H](C(=O)O)N1	-4%	13µM*!	nt	10	?
CC(C)Cc1nc(N2CCN(C(=O)c3ccco3)CC2)c(C#N)c2c1CCC2	?	38%	-6%	-31	2.3µM*
Cc1nn(C)c(C)c1CN(C)C(=O)c1nn2c(c1Br)NC(c1cccs1)CC2C(F)(F)F (centres undefined)	-12%	9.3µM*	7%	-9	?
COc1ccc(Oc2cn[nH]c2-c2ccc(O)cc2O)cc1	-16%	?	-8%	-33	?
CCN1CCN(C(c2ccc(F)cc2)c2c(O)cc(C)n(CCOC)c2=O)CC1 (centres undefined)	4.5µM*	nt	nt	-5	nt
CCOC(C(=O)OCC(O)CN(CC)CC)(c1ccccc1)c1ccccc1 (centres undefined)	-6%	-31%	1%	-9	10µM*
COc1ccc(-c2sc(Nc3ccccc3)n[n+]2-c2ccc(F)cc2)cc1Br	7%	7.4µM*	-9%	7	?
CN(C)c1ccc(C(=O)OCC#CCSc2nnc(-c3cccc4ccccc34)o2)cc1	-19%	23%	nt	-10	-9%
Cc1cccc(N(Cc2cc3cc(C)ccc3[nH]c2=O)C(=O)c2cccs2)c1	-9%	7.4µM*	0%	-39	13µM*
SMILES	Sm TGR inh	Pf growth 96h	FBPA Giardia inh	HCMV inh	Pf growth 48h
O=C1c2ccccc2C(=Cc2cccnc2)c2ccccc21	nt	nt	nt	-27	nt
COc1ccc2[nH]c3c(c2c1)CCC/C3=N\N	45µM*	77%	-15%	3	40%
COc1ccc2[nH]cc(CCNc3ncncc3-c3ccccc3C(F)(F)F)c2c1	nt	nt	-2%	nt	nt
Cc1cc(NCc2ccccc2)c2ccccc2n1	-1%	?	?	?	3.3µM*
Cc1cccn2c(=O)c(C=O)c(N3CCCCC3)nc12	-15%	0%	19%	?	-6%
O=C(COc1ccccc1)NCc1nnc2c3ccccc3c(-c3ccccc3)nn12	-11%	?	8%	-63*	?
CCOc1ccccc1C(=O)Nc1ccccc1-c1ccccc1	11%	4.1µM*	4%	2	13%
O=C(Nc1ccccc1-c1nnc(SCc2ccc(Cl)cc2Cl)o1)c1ccccc1	3%	2.3µM*	0%	-20	-3%
COc1ccc(Cl)cc1NC(=O)CN(C)C(=O)c1n[nH]c2ccccc12	7%	19%	nt	-8	-5%
O=C(CCCN1CCN(c2ccccc2)CC1)c1ccc(F)cc1	nt	nt	nt	-19	nt
CCN(CC)CCCN1C(=O)C(=O)/C(=C(/O)c2ccc3c(c2)OCCO3)C1c1ccc(C)o1 (centres undefined)	50µM*	-2%	0%	-3	nt
Cc1ccc(NC2c3ncccc3C(=O)N2Cc2ccco2)c(C)c1 (centres undefined)	-8%	55%	-1%	17	?
Cc1nn(Cc2ccccc2)c2c1C(c1ccc(Cl)cc1)C(C#N)=C(N)O2 (centres undefined)	-32%	1.2µM*	-29%	-16	?
Cc1c(CNC(=O)c2nn3c(c2Cl)NC(c2ccccc2)CC3C(F)(F)F)cnn1C (centres undefined)	-15%	59%	-2%	?	?
CC(C)(C)c1ccc(C(=O)NNc2ncnc3c2cnn3-c2ccccc2)cc1	0%	nt	nt	-73*	nt
CCn1c(SCC(=O)N/N=C/c2c[nH]c3ccccc23)nnc1-c1ccc(C(C)(C)C)cc1	-19%	10µM*	-6%	-75*	?
O=C(COc1ccc2ccccc2c1)N1CCN(Cc2c[nH]c3ccccc23)CC1	-4%	3.3µM*	-30%	41	12µM*
Cc1ccc(C(=O)c2c3ccc(C(F)(F)F)cc3[n+]([O-])n2CCCN)cc1	-25%	?	nt	-2	?
Nc1ccc2c(c1)oc1ccccc12	4%	47%	0%	113	42%
CCCC[C@@H](CNC)NC[C@H](Cc1ccc(O)cc1)NCCc1ccc(OCC)cc1	0%	0.93µM*	14%	-85*	2.6µM*
Cc1ccc(N2C(=O)C(CC(=O)Nc3ccc(F)cc3)N(CCC3=CCCCC3)C2=O)cc1 (centres undefined)	-2%	nt	nt	-26	nt
CCC(C)c1ccccc1NC(=O)C(C)NCCN(C)C (centres undefined)	40µM*	4%	?	-37	7%
COc1ccc(-c2noc(CCCC(=O)NCc3ccco3)n2)cc1OC	40µM*	-31%	1%	44	-22%
COc1ccc(Cn2nnnc2C(c2cccs2)N2CCN(c3ccccc3)CC2)cc1 (centres undefined)	-1%	6%[5.75 µM]	-3%	-34	-22%
CC[C@@H]1C/C=C\Cc2ccccc2[C@@H](C(=O)C[C@H](O)CC(C)=O)OC1=O	nt	nt	nt	-29	nt

Screens as filed in PubChem.
